Several values for one entry are separate records, joined by “and”; a condition that tells them apart may be missing. Identical values can stand only once. Results filed as inconclusive are left out. The source holds several records for some structures; these can differ, active in one and inactive in another. Activity calls are given as the source filed them. Unless noted, the call rests on the fitted dose curve; in most records, active means well fitted curve in the direction sought with a large enough effect in the repeat runs; inconclusive means weak or mixed curves; inactive means no such curve, though single readings can be large; an effect the other way counts as inactive or inconclusive.

Assay [1] can be described thus: Human pregnane X receptor (PXR) small molecule agonists, qHTS cell viability counter screen (AID 1346977). Further: nearly all actives have a fitted effect of over 50% in size. Further: potency means the concentration at half of the fitted maximal effect. In outline: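 Measures live-cell protease fluorescence (CellTiter-Fluor) in PXR-Luc HepG2 cells treated 24hr with compounds at 37C. Cells had 5hr to attach before pin transfer of DMSO solutions.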
For orientation: qHTS replaces the single test concentration by a dilution series.

Assay [2] is described as follows: Caspase-3/7 induction in HepG2 cells by small molecules, qHTS assay (AID 1346978). Further: on the % scale 0 is the no-effect control and ±100 the full control effect; nearly all actives have a fitted effect of over 15% in size. Summed up:
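Wild-type HepG2 cells (2,000/well) were settled 5 h at 37 C, 5% CO2, then exposed to compounds in DMSO for 17 h. Caspase-3/7 activity was read by luminescence 30 min after adding Caspase-Glo 3/7 reagent at room temperature.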

Assay [3] is described as follows: Caspase-3/7 induction in CHO-K1 cells by small molecules, qHTS assay (AID 1346980). Further: on the % scale 0 is the no-effect control and ±100 the full control effect; nearly all actives have a fitted effect of over 15% in size. In outline:
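Wild-type cells were seeded at 1,500 per well and settled 5 hr at 37 C, 5% CO2, then exposed to DMSO-dissolved compounds for 17 hr. Caspase-Glo 3/7 reagent was added, and luminescence was read after 30min at room temperature.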

A short description of assay [4]: Caspase-3/7 induction in HepG2 cells by small molecules, qHTS cell viability counter screen (AID 1346981). Further: nearly all actives have a fitted effect of over 30% in size. Further: potency means the concentration at half of the fitted maximal effect. Summed up: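 HepG2, WT, 2,000 cells/well; 5 hr pre-incubation 37 C/5% CO2; compound pin-transferred from DMSO; 16 hr exposure; CellTiter-Fluor, 1 hr; fluorescence read.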
For assay [5], the target named is Nuclear receptor subfamily 1 group I member 2 (Homo sapiens) (UniProt O75469). In words: Human pregnane X receptor (PXR) small molecule agonists, qHTS assay (AID 1346982). Further: potency means the concentration at half of the fitted maximal effect; nearly all actives have a fitted effect of over 35% in size. Summed up: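 Luciferase signal from ONE-Glo (30 min, room temperature) measured activation of hPXR-driven CYP3A4 reporter expression in PXR-Luc HepG2 cells treated with compounds for 24 hr at 37 C.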

Assay [6] has as its target Acetylcholinesterase (Homo sapiens) (UniProt P22303). In words: Acetylcholinesterase (AChE) small molecule antagonists: colormetric cell-based qHTS assay (AID 1347395; calls by dose curve; further: nearly all actives have a fitted effect of over 30% in size; further: potency means the concentration at half of the fitted maximal effect). Summed up:
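Endogenous AChE of human neuroblastoma SH-SY5Y cells was measured with an Ellman-type DTNB/acetylthiocholine mix. Compound pretreatment lasted 30 min at 37 C; substrate reaction ran 90 min at 37 C.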

Assay [7] has the same target. As to the kind of experiment: Acetylcholinesterase (AChE) small molecule antagonists: enzyme-based qHTS assay (AID 1347397; calls by dose curve; further: on the % scale 0 is the no-effect control and ±100 the full control effect; nearly all actives have a fitted effect of over 55% in size). As to conditions: Potency: AChE enzyme activity inhibition. In outline: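 Recombinant human AChE, dispensed at 50 mU/mL, was preincubated with Tox21 10K compounds or DMSO vehicle for 30 min at room temperature. DTNB plus acetylthiocholine was then added, and thiocholine was measured colorimetrically after a further 10 min.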

Assay [8] shares this target. In words: Acetylcholinesterase (AChE) small molecule antagonists: fluorescence cell-based qHTS assay (AID 1347398; calls by dose curve; further: on the % scale 0 is the no-effect control and ±100 the full control effect; nearly all actives have a fitted effect of over 50% in size). The conditions noted are these: Potency: AChE activity. Summed up: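 Human SH-SY5Y cells were plated overnight at 37 C, exposed to compound for 30 min at 37 C, 5% CO2, then given acetylthiocholine plus Thiolite Green for 40 min at room temperature; thiocholine fluorescence (Ex/Em 490/520 nm) reports endogenous AChE activity.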

Assay [9] has the same target. In words: Acetylcholinesterase (AChE) small molecule antagonists: enzyme-based qHTS assay with human liver microsomes (AID 1347399; calls by dose curve; further: on the % scale 0 is the no-effect control and ±100 the full control effect; nearly all actives have a fitted effect of over 60% in size). The conditions noted are these: Potency: qHTS inhibition. In outline: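 Recombinant human AChE (50 mU/mL in the enzyme mix) and human liver microsomes (0.25 mg/mL final) were preincubated with compound and NADPH (0.25 mg/mL final) for 30 min at 37 C. Acetylthiocholine/DTNB was then added; thiocholine was read colorimetrically after 10 min at room temperature.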

Assay [10] concerns the target Cytochrome P450 2C19 (Homo sapiens) (UniProt P33261). As to the kind of experiment: Cytochrome P450 Family 2 Subfamily C Member 19 (CYP2C19) small molecule antagonists: luciferase reporter qHTS assay (AID 1671197). Further: nearly all actives have a fitted effect of over 65% in size. Further: potency means the concentration at half of the fitted maximal effect. In outline:
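Light output is proportional to CYP2C19 activity: proluciferin substrate is converted to luciferin, then detected by a luciferin detection reagent that also stops the 1 h, 37C NADPH-driven reaction. Ketoconazole serves as positive control.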
Background: In a reporter assay the amount or activity of a reporter protein is the signal.

Assay [11] concerns the target Cytochrome P450 2C9 (Homo sapiens) (UniProt P11712). As to the kind of experiment: Cytochrome P450 Family 2 Subfamily C Member 9 (CYP2C9) small molecule antagonists: luciferase reporter qHTS assay (AID 1671198). Further: nearly all actives have a fitted effect of over 50% in size. Further: potency means the concentration at half of the fitted maximal effect. In outline:
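CYP2C9 activity was measured with a P450-Glo proluciferin substrate. Enzyme–substrate mix was held with compound for 10 min at room temperature, then NADPH regeneration solution was added for 1 h at 37C. Luciferin product was read as luminescence.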

The target of assay [12] is Cytochrome P450 1A2 (Homo sapiens) (UniProt P05177). As to the kind of experiment: Cytochrome P450 Family 1 Subfamily A Member 2 (CYP1A2) small molecule antagonists: luciferase reporter qHTS assay (AID 1671199). Further: nearly all actives have a fitted effect of over 50% in size. Further: potency means the concentration at half of the fitted maximal effect. In outline:
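P450-Glo CYP1A2, 1536-well qHTS: enzyme/proluciferin substrate + cpd (DMSO), 10 min RT; NADPH regen, 1 h RT; detection reagent, 20 min; luminescence, RLU.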

The target in assay [13] is Voltage-gated inwardly rectifying potassium channel KCNH2 (Homo sapiens) (UniProt Q12809). In words: Human Ether-a-go-go-Related Gene (hERG) channel small molecule antagonists: fluorescence cell-based qHTS assay (AID 1671200). Summed up: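 Quantitative HTS in hERG-U2OS cells: thallium entry through the channel reports activity, read as continuous 480/540 nm fluorescence over 2 min after stimulus addition.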
Background: hERG is a cardiac potassium channel; its block is linked to QT prolongation.

Assay [14] concerns the target Cytochrome P450 3A4 (Homo sapiens) (UniProt P08684). As to the kind of experiment: Cytochrome P450 Family 3 Subfamily A Member 4 (CYP3A4) small molecule antagonists: luciferase reporter qHTS assay (AID 1671201). Further: nearly all actives have a fitted effect of over 50% in size. Further: potency means the concentration at half of the fitted maximal effect. In outline: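 Inhibition of CYP3A4 is measured as loss of light: the enzyme converts a proluciferin substrate to luciferin, detected luminescently. Reaction ran 1 h at room temperature with NADPH regeneration after a 10 min compound preincubation.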

A short description of assay [15]: Caspase-3/7 induction in CHO-K1 cells by small molecules, qHTS cell viability counter screen (AID 1346979). Further: nearly all actives have a fitted effect of over 35% in size. Further: potency means the concentration at half of the fitted maximal effect. In outline:
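In the same wells as the caspase read, viability of compound-treated wild-type CHO-K1 cells was assessed using CellTiter-Fluor, added after 16hr at 37C and measured by fluorescence following 1hr further incubation.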

Assay [16] concerns the target Cytochrome P450 2D6 (Homo sapiens) (UniProt P10635). As to the kind of experiment: Cytochrome P450 Family 2 Subfamily D Member 6 (CYP2D6) small molecule antagonists: luciferase reporter qHTS assay (AID 1671196). Further: nearly all actives have a fitted effect of over 50% in size. Further: potency means the concentration at half of the fitted maximal effect. In outline: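 Read-out is luminescence from luciferin formed by CYP2D6 turnover of a proluciferin substrate, recorded as relative luminescence units. Reactions ran 1 h at room temperature after NADPH regeneration solution was added.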

The target in assay [17] is Nuclear receptor subfamily 1 group I member 2 (Rattus norvegicus) (UniProt Q9R1A7). As to the kind of experiment: Rat pregnane X receptor (rPXR) activation by small molecules, qHTS assay (AID 1346983). Further: on the % scale 0 is the no-effect control and ±100 the full control effect; nearly all actives have a fitted effect of over 20% in size. The conditions noted are these: rPXR luciferase reporter cells, One-Glo luminescence, 24 h; stronger effect = higher value. Summed up: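 Cell-based rPXR luciferase reporter assay, 2,000 cells per well, rested 5hr at 37 C before compound addition in DMSO, then 24 hr at 37 C. One-Glo reagent was added and luminescence read after 30 min at room temperature.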

Sequence of Cytochrome P450 1A2 (Homo sapiens) (P05177 whole entry, looked up): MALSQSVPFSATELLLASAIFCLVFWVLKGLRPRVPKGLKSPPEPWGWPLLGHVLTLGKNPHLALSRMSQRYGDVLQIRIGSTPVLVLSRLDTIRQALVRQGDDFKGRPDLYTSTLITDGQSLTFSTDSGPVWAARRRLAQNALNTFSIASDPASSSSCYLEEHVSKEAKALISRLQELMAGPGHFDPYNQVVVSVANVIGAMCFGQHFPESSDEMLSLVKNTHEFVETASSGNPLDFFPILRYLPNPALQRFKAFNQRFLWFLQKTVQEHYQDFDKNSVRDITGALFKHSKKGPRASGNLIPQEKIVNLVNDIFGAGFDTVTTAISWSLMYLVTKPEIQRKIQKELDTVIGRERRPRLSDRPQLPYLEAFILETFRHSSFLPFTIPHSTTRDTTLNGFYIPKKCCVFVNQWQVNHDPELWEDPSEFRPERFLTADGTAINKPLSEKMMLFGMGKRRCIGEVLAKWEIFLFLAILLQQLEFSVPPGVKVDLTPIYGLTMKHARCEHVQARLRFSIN
Sequence of Cytochrome P450 2D6 (Homo sapiens) (P10635 whole entry, looked up): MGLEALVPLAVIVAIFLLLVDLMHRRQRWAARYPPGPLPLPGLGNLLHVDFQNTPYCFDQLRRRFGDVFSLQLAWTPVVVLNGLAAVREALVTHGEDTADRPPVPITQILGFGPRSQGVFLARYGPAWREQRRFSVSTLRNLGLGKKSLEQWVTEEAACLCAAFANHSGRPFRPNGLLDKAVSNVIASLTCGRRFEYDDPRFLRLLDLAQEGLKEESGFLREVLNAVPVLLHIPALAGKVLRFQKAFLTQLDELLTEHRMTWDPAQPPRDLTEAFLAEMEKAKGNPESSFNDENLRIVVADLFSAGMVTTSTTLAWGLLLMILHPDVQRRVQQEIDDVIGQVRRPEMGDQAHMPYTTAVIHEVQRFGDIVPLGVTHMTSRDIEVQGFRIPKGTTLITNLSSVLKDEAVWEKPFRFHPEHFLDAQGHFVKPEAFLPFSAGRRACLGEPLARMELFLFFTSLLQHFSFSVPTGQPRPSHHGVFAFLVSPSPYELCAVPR
Sequence of Acetylcholinesterase (Homo sapiens) (P22303 whole entry, looked up): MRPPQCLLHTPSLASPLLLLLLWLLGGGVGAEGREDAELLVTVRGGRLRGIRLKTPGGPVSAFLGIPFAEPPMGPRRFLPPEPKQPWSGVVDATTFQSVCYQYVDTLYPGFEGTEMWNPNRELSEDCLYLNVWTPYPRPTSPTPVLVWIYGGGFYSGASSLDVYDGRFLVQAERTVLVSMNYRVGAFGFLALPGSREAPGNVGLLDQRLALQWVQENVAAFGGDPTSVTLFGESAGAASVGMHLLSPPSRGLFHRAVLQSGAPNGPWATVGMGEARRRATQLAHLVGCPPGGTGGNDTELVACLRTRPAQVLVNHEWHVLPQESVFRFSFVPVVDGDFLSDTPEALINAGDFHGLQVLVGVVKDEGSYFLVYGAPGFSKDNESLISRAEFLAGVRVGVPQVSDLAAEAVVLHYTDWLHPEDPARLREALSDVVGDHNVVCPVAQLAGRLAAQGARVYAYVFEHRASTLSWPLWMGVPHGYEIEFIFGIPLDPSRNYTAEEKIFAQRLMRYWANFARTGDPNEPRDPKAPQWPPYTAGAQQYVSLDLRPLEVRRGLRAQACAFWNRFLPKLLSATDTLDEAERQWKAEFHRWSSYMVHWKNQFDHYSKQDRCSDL
Sequence of Cytochrome P450 3A4 (Homo sapiens) (P08684 whole entry, looked up): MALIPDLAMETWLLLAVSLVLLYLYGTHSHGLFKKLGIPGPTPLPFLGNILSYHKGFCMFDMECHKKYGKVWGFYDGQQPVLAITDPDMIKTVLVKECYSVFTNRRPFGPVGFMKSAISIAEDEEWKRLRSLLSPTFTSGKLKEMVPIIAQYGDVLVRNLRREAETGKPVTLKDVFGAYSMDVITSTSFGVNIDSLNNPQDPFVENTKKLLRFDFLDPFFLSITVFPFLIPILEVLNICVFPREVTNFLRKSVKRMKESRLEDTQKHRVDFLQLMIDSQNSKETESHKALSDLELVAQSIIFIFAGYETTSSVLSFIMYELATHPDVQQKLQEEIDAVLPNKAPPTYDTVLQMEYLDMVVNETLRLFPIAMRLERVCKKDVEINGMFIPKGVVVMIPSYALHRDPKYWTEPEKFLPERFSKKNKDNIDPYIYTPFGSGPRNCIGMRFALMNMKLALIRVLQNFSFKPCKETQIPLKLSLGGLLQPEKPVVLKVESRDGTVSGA
Sequence of Cytochrome P450 2C9 (Homo sapiens) (P11712 whole entry, looked up): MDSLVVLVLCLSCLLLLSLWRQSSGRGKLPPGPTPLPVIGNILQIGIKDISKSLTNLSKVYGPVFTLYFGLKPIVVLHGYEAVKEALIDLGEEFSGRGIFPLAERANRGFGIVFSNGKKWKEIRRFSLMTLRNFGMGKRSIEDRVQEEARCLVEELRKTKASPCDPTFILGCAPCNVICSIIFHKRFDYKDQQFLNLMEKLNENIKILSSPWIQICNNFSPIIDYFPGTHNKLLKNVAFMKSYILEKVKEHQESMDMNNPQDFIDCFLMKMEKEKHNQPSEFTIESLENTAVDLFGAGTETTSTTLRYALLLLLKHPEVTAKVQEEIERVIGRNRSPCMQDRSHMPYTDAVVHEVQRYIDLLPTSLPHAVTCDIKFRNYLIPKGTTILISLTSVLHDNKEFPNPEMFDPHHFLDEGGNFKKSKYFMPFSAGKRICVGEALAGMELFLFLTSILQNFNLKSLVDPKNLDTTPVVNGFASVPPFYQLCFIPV
Sequence of Nuclear receptor subfamily 1 group I member 2 (Homo sapiens) (O75469 whole entry, looked up): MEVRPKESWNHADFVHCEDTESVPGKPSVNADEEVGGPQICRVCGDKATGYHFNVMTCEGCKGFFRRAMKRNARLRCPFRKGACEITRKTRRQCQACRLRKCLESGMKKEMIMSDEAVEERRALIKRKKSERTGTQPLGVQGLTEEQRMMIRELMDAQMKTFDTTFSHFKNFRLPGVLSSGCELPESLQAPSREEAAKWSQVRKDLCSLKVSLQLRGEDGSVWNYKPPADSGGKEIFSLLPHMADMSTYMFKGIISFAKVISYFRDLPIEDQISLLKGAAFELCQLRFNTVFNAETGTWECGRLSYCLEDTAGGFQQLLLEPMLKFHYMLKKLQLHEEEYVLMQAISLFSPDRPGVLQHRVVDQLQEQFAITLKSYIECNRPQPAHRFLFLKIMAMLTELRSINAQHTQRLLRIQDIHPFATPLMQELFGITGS
Sequence of Voltage-gated inwardly rectifying potassium channel KCNH2 (Homo sapiens) (Q12809 whole entry, looked up): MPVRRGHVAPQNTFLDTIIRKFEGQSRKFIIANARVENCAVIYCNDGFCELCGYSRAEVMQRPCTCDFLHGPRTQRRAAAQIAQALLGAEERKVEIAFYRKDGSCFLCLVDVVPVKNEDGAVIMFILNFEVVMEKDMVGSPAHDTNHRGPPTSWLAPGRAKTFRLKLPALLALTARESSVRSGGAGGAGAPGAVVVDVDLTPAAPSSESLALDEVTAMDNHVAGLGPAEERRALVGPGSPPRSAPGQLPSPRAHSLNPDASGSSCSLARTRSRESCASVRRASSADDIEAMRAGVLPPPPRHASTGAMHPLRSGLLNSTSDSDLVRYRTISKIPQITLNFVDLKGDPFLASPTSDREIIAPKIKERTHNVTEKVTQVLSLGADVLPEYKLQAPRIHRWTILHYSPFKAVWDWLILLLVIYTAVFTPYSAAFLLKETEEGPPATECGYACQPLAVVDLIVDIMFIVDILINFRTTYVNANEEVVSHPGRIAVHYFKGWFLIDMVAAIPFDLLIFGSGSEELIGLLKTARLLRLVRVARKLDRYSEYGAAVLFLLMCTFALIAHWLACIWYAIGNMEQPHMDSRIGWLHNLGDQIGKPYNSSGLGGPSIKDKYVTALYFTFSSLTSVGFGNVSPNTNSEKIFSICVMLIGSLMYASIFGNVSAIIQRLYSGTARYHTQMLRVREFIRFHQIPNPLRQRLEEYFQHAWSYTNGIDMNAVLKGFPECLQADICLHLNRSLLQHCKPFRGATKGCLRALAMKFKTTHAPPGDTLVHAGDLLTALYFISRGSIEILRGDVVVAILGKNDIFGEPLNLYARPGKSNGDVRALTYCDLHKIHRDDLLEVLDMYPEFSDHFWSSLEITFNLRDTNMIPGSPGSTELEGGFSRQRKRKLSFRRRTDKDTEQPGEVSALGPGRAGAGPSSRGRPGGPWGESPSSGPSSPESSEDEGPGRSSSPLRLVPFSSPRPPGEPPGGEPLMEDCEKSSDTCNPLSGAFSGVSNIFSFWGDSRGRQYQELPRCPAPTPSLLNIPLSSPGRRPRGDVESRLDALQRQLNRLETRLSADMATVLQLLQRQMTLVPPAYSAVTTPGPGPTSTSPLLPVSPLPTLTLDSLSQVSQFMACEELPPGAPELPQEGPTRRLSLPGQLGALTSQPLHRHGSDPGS
Sequence of Cytochrome P450 2C19 (Homo sapiens) (P33261 whole entry, looked up): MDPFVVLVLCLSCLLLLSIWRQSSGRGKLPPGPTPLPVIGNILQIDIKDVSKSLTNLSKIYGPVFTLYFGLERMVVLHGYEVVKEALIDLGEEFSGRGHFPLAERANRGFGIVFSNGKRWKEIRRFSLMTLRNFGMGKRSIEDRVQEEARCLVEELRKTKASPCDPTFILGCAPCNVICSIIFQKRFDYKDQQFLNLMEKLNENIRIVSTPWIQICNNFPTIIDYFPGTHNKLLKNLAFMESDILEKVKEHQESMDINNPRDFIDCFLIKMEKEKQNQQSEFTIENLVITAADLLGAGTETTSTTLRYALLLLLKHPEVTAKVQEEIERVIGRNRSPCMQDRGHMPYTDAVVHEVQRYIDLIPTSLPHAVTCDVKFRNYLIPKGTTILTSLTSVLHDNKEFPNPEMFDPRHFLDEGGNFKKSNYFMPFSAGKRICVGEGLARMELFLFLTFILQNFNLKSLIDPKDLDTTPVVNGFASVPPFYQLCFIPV

In the case of `CC1=C(C(=O)Nc2ccccc2)SCCO1`, the Potency entry in [1], in assay [2], in assay [3], in assay [4], in assay [6] and in assay [7] was “inactive” in each case. In addition, the Potency entry in assay [8], in assay [9], in [13] and in assay [14] was “inactive” in each case. For the same molecule, the Potency in assay [5] was 34.9 µM (active) and 30.6 µM (active); in assay [10], 36.2 µM (active) and 22.4 µM (active); in assay [11] it was 11.2 µM (active); in [12] it was 12.8 µM (active) and 12.6 µM (active).
Take `N#Cc1c(Cl)c(Cl)c(Cl)c(C#N)c1Cl`: the Potency was 12.6 µM (active) and 13.7 µM (active) in assay [1]; 1.07 µM (active) and 1.72 µM (active) in [15]; 23.9 µM (active) and 54.5 µM (active) in assay [4]; 950 nM (active) and 1.93 µM (active) in assay [5]; 15.6 µM (active) and 17.8 µM (active) in assay [6]; 34.9 µM (active) and inactive in assay [16]. In addition, the Potency in [10] was 17.5 µM (active) and 22.4 µM (active); in [11] it was 5.53 µM (active) and 5.64 µM (active); in assay [12], 984 nM (active) and 1 µM (active); in assay [14], 984 nM (active) and 1.26 µM (active). Moreover, the Potency result in assay [2], in [7], in [9] and in assay [13] was “inactive” throughout.
On to `NC(=O)CN1CCCC1=O`, for which the Potency result in [1], in assay [2], in [15], in assay [3], in assay [4] and in assay [6] was “inactive” throughout. In addition, the Potency entry in assay [7], in assay [8], in assay [9], in assay [16], in [10] and in assay [11] was “inactive” in each case. Moreover, the Potency entry in assay [12], in assay [13] and in assay [14] was “inactive” in each case. For the same molecule, in assay [17], the max activation was -4.89% (inactive).
As to `CCC(=O)Nc1ccc(Cl)c(Cl)c1`, the Potency entry in [1], in assay [2], in [3], in [4], in [6] and in [7] was “inactive” throughout. Moreover, the Potency result in [8], in assay [9] and in [13] was “inactive” each time. Moreover, the Potency was 36.3 µM (active) in [16]; 22.9 µM (active) and 35.6 µM (active) in assay [10]; 64.6 µM (active) and 63.3 µM (active) in [11]; 5.13 µM (active) and 7.1 µM (active) in assay [12].
Regarding `CC1(C)C(C(=O)OC(C#N)c2cccc(Oc3ccccc3)c2)C1(C)C` (configuration not stated), the Potency result in assay [1], in assay [2], in assay [15], in assay [3], in assay [4] and in [6] was “inactive” in each case. For the same molecule, the Potency entry in assay [7], in [8], in [9], in assay [16], in assay [13] and in [14] was “inactive” throughout. The Potency in assay [5] was 15.5 µM (active); in assay [10], 9 µM (active) and 22.4 µM (active); in assay [11] it was 11.3 µM (active) and 7.96 µM (active).
